Bioassay records deposited in PubChem by National Center for Advancing Translational Sciences (NCATS).
Rows were chosen to be rich in hits. Some 1.9% of all compounds tested hit in one or more screens of this group.
FUS suppressor: rescues growth of FUS-expressing yeast; S. cerevisiae FUS-expressing, growth rescue, OD600, 24 h; Potency, µM (doses to about 76.6 µM), actives largely listed as activators; hit rate 0.24% among 390,000; AID 1347120; further: nearly all actives have a fitted effect of over 55% in size
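S. cerevisiae expressing FUS from galactose induction served as the toxicity model. Growth after 24hr at 30C, read as absorbance at 600 nm, indicates suppression of toxicity; compounds dosed at several concentrations.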
TDP43 rescue: inhibitors of TDP-43 toxicity in yeast | TDP-43 expressing yeast growth rescue, BacTiter-Glo, 24 h | hit rate 1.8% among 410,000 | Potency, µM (series often up to 46.1 µM), most hits filed as activators; further: nearly all actives have a fitted effect of over 50% in size
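Yeast cells expressing TDP-43 under galactose induction are exposed to compounds for 24 hr at 30 deg C. BacTiter-Glo luminescence measures growth, so protective compounds score as activators.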
LDHA block: blocks human lactate dehydrogenase A; P00338; purified LDHA, NADH/diaphorase-resazurin fluorescence; hits give low values; activity change, % (values are at about 110 or 230 µM); hit rate 0.15% among 480,000; AID 1347041; in the data active means activity change below about -30%; inconclusive means mostly about -25% to -30%
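Remaining NADH was detected by diaphorase (0.133 mg/mL) converting 37 µM resazurin to fluorescent resorufin, read at 0 and 20 minutes. The preceding 5-minute room-temperature reaction used 2 nM LDHA, 0.2 mM sodium pyruvate and 0.06 mM NADH at pH 7.4.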
aSyn rescue: alpha-synuclein toxicity inhibition in yeast; Yeast expressing alpha-synuclein, growth rescue, BacTiter-Glo, 24 h; Potency, µM (top dose mostly 46.1 µM), most hits filed as activators; hit rate 0.14% among 370,000; AID 652106; further: nearly all actives have a fitted effect of over 65% in size
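Rescue of yeast growth: cells expressing toxic alpha-synuclein, induced in galactose at OD600 0.02, incubated with compound 24 h at 30 C. ATP luminescence quantified growth; inhibitors of toxicity appear as activators.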
Abeta yeast res: compounds reversing amyloid beta toxicity in yeast. hit rate 0.063% among 410,000. Potency, µM (highest dose often 46.1 µM), hits mostly activators. yeast expressing A-beta42, growth rescue, OD600, 48 h; response scale: 0% DMSO, 100% iron-clioquinol control; further: nearly all actives have a fitted effect of over 55% in size
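Yeast A-beta toxicity model in growth medium with pinned compounds, 48 h at 30 C; growth read as absorbance at 600 nm. Normalized to FeCl3/clioquinol equimolar mix (positive) and DMSO (negative).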
PTHR1 agonist: activates the human parathyroid hormone receptor PTHR1. hit rate 0.075% among 410,000. HEK293 GP2 PTHR1 cells, GloSensor cAMP luminescence, 1 h. Potency, µM (doses to about 115 µM), usual class: activators; further: nearly all actives have a fitted effect of over 55% in size
Target sequence (Q03431 whole entry, looked up): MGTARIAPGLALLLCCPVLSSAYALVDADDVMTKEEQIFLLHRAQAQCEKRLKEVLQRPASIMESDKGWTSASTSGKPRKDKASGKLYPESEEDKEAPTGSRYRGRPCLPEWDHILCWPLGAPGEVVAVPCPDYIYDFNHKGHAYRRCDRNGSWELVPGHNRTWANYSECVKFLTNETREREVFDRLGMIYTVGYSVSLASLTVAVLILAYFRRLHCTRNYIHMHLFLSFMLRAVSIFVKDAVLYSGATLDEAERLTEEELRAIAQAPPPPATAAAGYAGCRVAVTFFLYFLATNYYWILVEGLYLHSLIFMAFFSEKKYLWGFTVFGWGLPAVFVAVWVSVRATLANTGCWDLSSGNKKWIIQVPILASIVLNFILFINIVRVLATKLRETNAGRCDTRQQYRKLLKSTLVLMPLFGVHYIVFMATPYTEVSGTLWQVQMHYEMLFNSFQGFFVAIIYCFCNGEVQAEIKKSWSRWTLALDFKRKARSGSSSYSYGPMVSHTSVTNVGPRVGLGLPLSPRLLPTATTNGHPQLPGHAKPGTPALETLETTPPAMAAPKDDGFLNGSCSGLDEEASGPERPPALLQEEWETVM
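HEK-293-derived GP2 cells expressing PTHR1 and a GloSensor cAMP reporter, 3,000/well, plated overnight, given luciferin plus IBMX (each 0.5 mM as added) for 1 h at 37 °C, then compound for 1 h at 37 °C. Luminescence was read after 15 min at room temperature.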
Each line names hits and unclear results; the compound was inactive in the other large screens. Unless noted, the call rests on the fitted dose curve; in most records, active means well fitted curve in the direction sought with a large enough effect; inconclusive means small, poorly fitted or top-dose-only effect, or another doubt; inactive means no such curve, though single readings can be large; an effect the other way counts as inactive or inconclusive.

CCOC(=O)c1c(-n2c(C)cc(/C=C3/C(=O)NC(=O)N(CC)C3=O)c2C)sc2c1CCCC2	none
O=C1/C(=C\c2ccccc2F)N2CCC1CC2	none (no result: FUS suppressor, TDP43 rescue, aSyn rescue, Abeta yeast res, PTHR1 agonist)
COc1ccc(/C=C2/C(=O)NC(=S)N(C3CC3)C2=O)cc1CN1C(=O)c2ccccc2C1=O	LDHA block -36, aSyn rescue inconclusive
Cc1nc(-c2cccc(CN(C)C(=O)Oc3ccc([N+](=O)[O-])cc3)c2)no1	TDP43 rescue 13µM
S=C(NCCc1ccccc1)N1Cc2ccc(Br)cc2-n2nncc2C1	TDP43 rescue 25µM, aSyn rescue inconclusive, Abeta yeast res inconclusive
CCC1(O)CCC2C3CCC4=CC(=O)CCC4C3CCC21CC (stereo not drawn)	TDP43 rescue inconclusive, aSyn rescue inconclusive
Cc1nnc(C(C)N2CCN(C(=O)Cc3ccccc3C)CC2)o1 (stereo not drawn)	none (no result: FUS suppressor, TDP43 rescue, aSyn rescue, Abeta yeast res, PTHR1 agonist)
C#CC1(O)C=CC2C3CCC4=CC(=O)CCC4C3CCC21CC (stereo not drawn)	TDP43 rescue 14µM
O=C(NC1CCCCC1)N1Cc2cc(N3CCOCC3)ccc2-n2nncc2C1	FUS suppressor inconclusive
CN(Cc1cccc(-c2cccnc2)c1)C(=O)Oc1ccc([N+](=O)[O-])cc1	TDP43 rescue inconclusive
COc1ccc(-c2ccc3c(c2)CN(C(=O)CCc2ccccc2)Cc2cnnn2-3)cc1	FUS suppressor inconclusive, TDP43 rescue inconclusive
Cc1cccc2[nH]cc(C3=CCN(C(C)C(=O)NC4CC4)CC3)c12 (stereo not drawn)	none (no result: FUS suppressor, TDP43 rescue, aSyn rescue, Abeta yeast res, PTHR1 agonist)
O=C(NC1CCCCC1)N1Cc2cc(-c3ccccc3)ccc2-n2nncc2C1	TDP43 rescue 20µM
NCC(c1ccc(Cl)cc1)N1CCCC1 (stereo not drawn)	none (no result: FUS suppressor, TDP43 rescue, aSyn rescue, Abeta yeast res, PTHR1 agonist)
S=C(NCCc1ccccc1)N1Cc2cc(Br)ccc2-n2nncc2C1	TDP43 rescue 22µM, aSyn rescue inconclusive, Abeta yeast res inconclusive
Cc1noc(C)c1C1SCC(=O)Nc2c1c(C)nn2-c1ccccc1 (stereo not drawn)	none (no result: FUS suppressor, TDP43 rescue, aSyn rescue, Abeta yeast res, PTHR1 agonist)
COc1ccc(-c2ccc3c(c2)CN(C(=S)NCCc2ccccc2)Cc2cnnn2-3)cc1	TDP43 rescue inconclusive, aSyn rescue 4µM
CCOC(=O)c1c(-n2c(C)cc(C=C3C(=O)NC(=S)NC3=O)c2C)sc2c1CCCC2	TDP43 rescue 18µM
